SMILES strings stand for the structures. Inconclusive results are not listed. Values without a mark were called inactive. The source made the active and inactive calls. The call rests on the fitted dose curve; in most records, active means well fitted curve in the direction sought with a large enough effect; inconclusive means small, poorly fitted or top-dose-only effect, or another doubt; inactive means no such curve, though single readings can be large; an effect the other way counts as inactive or inconclusive.
On the % scale 0 is the no-effect control and ±100 the full control effect; potency means the concentration at half of the fitted maximal effect.

One assay is described as follows: qHTS of pediatric cancer cell lines to identify multiple opportunities for drug repurposing: Primary screen for control Hh wild type fibroblast cells (AID 1347106). Further: nearly all actives have a fitted effect of over 55% in size.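 On activity change, negative = cytotoxic: a drop in luminescence marks cytotoxicity and a rise apparent proliferation.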 The conditions noted are these: Hh wild-type fibroblast viability, CellTiter-Glo luminescence, 48 h; series mostly up to 46 µM; activity change, negative = cytotoxic: at the top concentration. The procedure, abridged:
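Viability after 48 h compound treatment at 37C, 500-1,000 cells/well, read as ATP luminescence with CellTiter-Glo. Primary screens used 11-point (MIPE, 0.78 nM-46 µM) or 8-point (NPC, 0.59 nM-46 µM) final concentrations; follow-up screens used 11-point dilutions.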
(In general: Quantitative high-throughput screening tests each substance at several concentrations.)
Turning to `N#Cc1c(C2CCNCC2)cc(-c2c(O)cccc2OCC2CC2)nc1N`, the “activity change, negative = cytotoxic” value is -6.68%.

With `CN(CC(=O)N(Cc1ccc(C2CCCCC2)cc1)c1ccc(C(=O)O)c(O)c1)S(=O)(=O)c1c(F)c(F)c(F)c(F)c1F`, the “activity change, negative = cytotoxic” value is -2.81%.

Regarding `O=C1CSC(=O)N1C(CCc1ccncc1)COc1ccc(-c2cccc([N+](=O)[O-])c2)cc1` (stereo unspecified), the “activity change, negative = cytotoxic” value is 2.45%.

With `O=C(O)CCCCCC(=O)NN=C1CCCC1`, the “activity change, negative = cytotoxic” value was 1.52%.

In the case of `C#C[C@]1(O)CC[C@@H]2[C@@H]3CCc4cc(O)ccc4[C@H]3CC[C@@]21C`, the “activity change, negative = cytotoxic” value was -4.4%.

Consider `CCOC(=O)N1CCN([N+]([O-])=NOc2ccc([N+](=O)[O-])cc2[N+](=O)[O-])CC1`, for which the “activity change, negative = cytotoxic” value is -0.66%.

As to `Cc1cnn(C)c1C(=O)Nc1cc(Nc2ccc3c(C=Cc4ccccn4)n[nH]c3c2)ccc1F`, the “activity change, negative = cytotoxic” value was -10.2%.

Take `Cc1cncc2cccc(S(=O)(=O)N3CCCN(C(=O)CN)C[C@@H]3C)c12`: the “activity change, negative = cytotoxic” value is -16%.

Take `N#CC(=C(O)c1ccc(Cl)cc1Cl)c1nc2cc(Cl)ccc2c(=O)[nH]1`: the “activity change, negative = cytotoxic” value is -0.336%.

With `CCc1cc(C(C)=NOCc2ccc(C3CCCCC3)c(C(F)(F)F)c2)ccc1CN1CC(C(=O)O)C1`, the “activity change, negative = cytotoxic” value is 4.74%.

Regarding `C[C@@H](NCc1cc2ccccc2[nH]1)c1cccc2ccccc12`, the “activity change, negative = cytotoxic” value was 2.72%.

Turning to `Cc1cn([C@@H]2O[C@H](CO)[C@@H](O)[C@H]2F)c(=O)[nH]c1=O`, the “activity change, negative = cytotoxic” value is 8.46%.

On to `C=C[C@@H]1CN2CCC1C[C@H]2[C@H](O)c1ccnc2ccc(OC)cc12` (stereo partly specified), for which the “activity change, negative = cytotoxic” value is -12.2%.

As for `C[C@]12CCC(=O)C=C1[C@@H]1CC1[C@H]1[C@H]3[C@@H]4C[C@H]4[C@@]4(CCC(=O)O4)[C@@]3(C)CC[C@H]12` (stereo partly specified), the “activity change, negative = cytotoxic” value is -9.17%.

Consider `CCN(CC)Cc1ccc2cc(COC(=O)Nc3ccc(C(=O)NO)cc3)ccc2c1`, for which the Potency was 14.8 µM (active).

Regarding `COc1cc(OC)c(NC(=O)Nc2cc(C)on2)cc1Cl`, the “activity change, negative = cytotoxic” value is -11.9%.

For `O=C(O)c1ccc(Nc2ncc3c(n2)-c2ccc(Cl)cc2C(c2c(F)cccc2F)=NC3)cc1`, the “activity change, negative = cytotoxic” value is 3.16%.

For the molecule `COc1cc(C[C@@H](CO)[C@H](CO)Cc2ccc(O)c(OC)c2)ccc1O`, the Potency was 0.418 µM (active).

Consider `CCCCCCCCCCCCc1ccc(S(=O)(=O)Nc2nncs2)cc1`, for which the “activity change, negative = cytotoxic” value is 0.644%.

As to `Cn1cc(C2=C(c3c4n(c5ccccc35)CCC(CN)C4)C(=O)NC2=O)c2ccccc21` (stereo unspecified), the “activity change, negative = cytotoxic” value was 15.9%.

Consider `N=c1ccn2c(n1)O[C@H]1[C@@H](O)[C@@H](CO)O[C@H]12`, for which the “activity change, negative = cytotoxic” value was 7.28%.

For `CCOC(=O)C=C[C@H](C[C@@H]1CCNC1=O)NC(=O)[C@@H](CC(=O)[C@@H](NC(=O)c1cc(C)on1)C(C)C)Cc1ccc(F)cc1`, the “activity change, negative = cytotoxic” value is -0.0739%.

For `NC(=O)c1ncn([C@@H]2O[C@H](CO)[C@@H](O)[C@@H]2O)c1N`, the “activity change, negative = cytotoxic” value is -1.33%.

In the case of `Oc1cc2c(cc1O)C1c3ccc(O)c(O)c3OCC1(O)C2` (stereo unspecified), the “activity change, negative = cytotoxic” value was -13.6%.

On to `COc1cc(C(C)C)c(Oc2cnc(NC(CO)CO)nc2N)cc1I`, for which the “activity change, negative = cytotoxic” value was -7.91%.

For the molecule `CN(C)c1ccc2cc(C(=O)N[C@@H](CCCN=C(N)CCl)C(=O)NCc3ccccc3)ccc2c1`, the “activity change, negative = cytotoxic” value was -3.38%.

On to `CCCc1nc(C(C)(C)O)c(C(=O)O)n1Cc1ccc(-c2ccccc2-c2nn[nH]n2)cc1`, for which the “activity change, negative = cytotoxic” value was -19.9%.

In the case of `C[C@H](O)[C@@H]1C(=O)N2C(C(=O)O)=C(S[C@@H]3CN[C@H](CNS(N)(=O)=O)C3)[C@@H](C)[C@@H]12`, the “activity change, negative = cytotoxic” value was 6.69%.

For the molecule `Cc1ccccc1C(=O)Nc1ccc(C(=O)N2CCCC(O)c3cc(Cl)ccc32)c(C)c1` (stereo unspecified), the “activity change, negative = cytotoxic” value is 9.38%.

A further assay is described as follows: qHTS of pediatric cancer cell lines to identify multiple opportunities for drug repurposing: Primary screen for Rh30 cells (AID 1347107). Further: nearly all actives have a fitted effect of over 75% in size. As to conditions: Rh30 rhabdomyosarcoma viability, CellTiter-Glo luminescence, 48 h; series mostly up to 46 µM; activity change, negative = cytotoxic: at the top concentration. The procedure, abridged: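 Cells (500-1,000/well) in growth media were settled 5 h at 37 degrees C, then given compounds for 48 h. Viability was read as CellTiter-Glo luminescence. Primary runs used MIPE at 11 points (0.78 nM-46 µM) and NPC at 8 points (0.59 nM-46 µM); follow-ups used 11 points.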
Turning to `CC(=O)O[C@]1(C(C)=O)CC[C@H]2[C@@H]3C=C(C)C4=CC(=O)CC[C@]4(C)[C@@H]3CC[C@@]21C`, the “activity change, negative = cytotoxic” value was -19.4%.

Take `Cn1cc(-c2cnn3c(N)c(Br)c([C@H]4CCCNC4)nc23)cn1`: the “activity change, negative = cytotoxic” value is -24.8%.

As to `O=C(O)CCCCCC(=O)NN=C1CCCC1`, the “activity change, negative = cytotoxic” value was 20%.

As for `CCOC(=O)N1CCN([N+]([O-])=NOc2ccc([N+](=O)[O-])cc2[N+](=O)[O-])CC1`, the “activity change, negative = cytotoxic” value was -4.21%.

On to `C=Cc1c(C)c2cc3nc(cc4[nH]c(cc5nc(cc1[nH]2)C(C)=C5CCC(=O)O)c(CCC(=O)OC)c4C)[C@@]1(C)C3=CC=C(C(=O)OC)[C@H]1C(=O)OC`, for which the “activity change, negative = cytotoxic” value is -5.02%.

With `N#CC(=C(O)c1ccc(Cl)cc1Cl)c1nc2cc(Cl)ccc2c(=O)[nH]1`, the “activity change, negative = cytotoxic” value is 9.32%.

Turning to `CCc1cc(C(C)=NOCc2ccc(C3CCCCC3)c(C(F)(F)F)c2)ccc1CN1CC(C(=O)O)C1`, the “activity change, negative = cytotoxic” value was 9.7%.

For `C[C@@H](NCc1cc2ccccc2[nH]1)c1cccc2ccccc12`, the “activity change, negative = cytotoxic” value was 11.2%.

For the molecule `Cc1cn([C@@H]2O[C@H](CO)[C@@H](O)[C@H]2F)c(=O)[nH]c1=O`, the “activity change, negative = cytotoxic” value was 26.6%.

In the case of `C=C[C@@H]1CN2CCC1C[C@H]2[C@H](O)c1ccnc2ccc(OC)cc12` (stereo partly specified), the “activity change, negative = cytotoxic” value was 15.5%.

For `C[C@]12CCC(=O)C=C1[C@@H]1CC1[C@H]1[C@H]3[C@@H]4C[C@H]4[C@@]4(CCC(=O)O4)[C@@]3(C)CC[C@H]12` (stereo partly specified), the “activity change, negative = cytotoxic” value is 12.7%.

Turning to `CCCNC(=O)[C@H]1O[C@H]1C(=O)N[C@H](C(=O)N1CCC[C@@H]1C(=O)OC)C(C)CC` (stereo partly specified), the Potency is 18.7 µM (active).

Regarding `CCN(CC)Cc1ccc2cc(COC(=O)Nc3ccc(C(=O)NO)cc3)ccc2c1`, the Potency was 4.69 µM (active).

On to `COc1cc(OC)c(NC(=O)Nc2cc(C)on2)cc1Cl`, for which the “activity change, negative = cytotoxic” value is 14.1%.

`O=C(O)c1ccc(Nc2ncc3c(n2)-c2ccc(Cl)cc2C(c2c(F)cccc2F)=NC3)cc1`: the Potency is 18.7 µM (active).

Regarding `N#CC(=C(N)Sc1ccc(N)cc1)c1ccccc1C(F)(F)F`, the “activity change, negative = cytotoxic” value is -5.31%.

Turning to `COc1cc(C[C@@H](CO)[C@H](CO)Cc2ccc(O)c(OC)c2)ccc1O`, the Potency is 0.469 µM (active).

As for `CCCCCCCCCCCCc1ccc(S(=O)(=O)Nc2nncs2)cc1`, the “activity change, negative = cytotoxic” value is 0.638%.

In the case of `C#Cc1cccc(Nc2ncnc3cc(OCCOC)c(OCCO)cc23)c1`, the “activity change, negative = cytotoxic” value is -14.1%.

`CCOC(=O)C=C[C@H](C[C@@H]1CCNC1=O)NC(=O)[C@@H](CC(=O)[C@@H](NC(=O)c1cc(C)on1)C(C)C)Cc1ccc(F)cc1`: the “activity change, negative = cytotoxic” value is 31.3%.

Take `NC(=O)c1ncn([C@@H]2O[C@H](CO)[C@@H](O)[C@@H]2O)c1N`: the “activity change, negative = cytotoxic” value is 7.49%.

Consider `Oc1cc2c(cc1O)C1c3ccc(O)c(O)c3OCC1(O)C2` (stereo unspecified), for which the “activity change, negative = cytotoxic” value is 14.4%.

Consider `COc1cc(C(C)C)c(Oc2cnc(NC(CO)CO)nc2N)cc1I`, for which the “activity change, negative = cytotoxic” value is 2.66%.

For `CN(C)c1ccc2cc(C(=O)N[C@@H](CCCN=C(N)CCl)C(=O)NCc3ccccc3)ccc2c1`, the Potency is 4.69 µM (active).

As for `CCCc1nc(C(C)(C)O)c(C(=O)O)n1Cc1ccc(-c2ccccc2-c2nn[nH]n2)cc1`, the “activity change, negative = cytotoxic” value is 20.3%.

Take `C[C@H](O)[C@@H]1C(=O)N2C(C(=O)O)=C(S[C@@H]3CN[C@H](CNS(N)(=O)=O)C3)[C@@H](C)[C@@H]12`: the “activity change, negative = cytotoxic” value was 22.5%.

In the case of `Cc1ccccc1C(=O)Nc1ccc(C(=O)N2CCCC(O)c3cc(Cl)ccc32)c(C)c1` (stereo unspecified), the “activity change, negative = cytotoxic” value was 12.9%.

The values above are taken from PubChem BioAssay (NCATS).
